# Reference: the supplement of paper PMC8728848
# The entries come from a sample that favours the strongest signals as a whole.
# B1: HPA (Helix pomatia), Q575S3 (protein)
# chain: MWAHLTGLLLICALSLSAAQRAQTGEIDCGSDSSWPKDPSDNPNRDNTREIVKHVTFSPQFCREPKVILSVTTLDAEHTKNLRYEARLKSVSPSGLSASCYSWHDGTIYRMKLSWLAVED
# Columns and labels:
# Assay in all cases: glycan array binding signal (z-score within array); higher = stronger binding
# Conditions in all cases: glycan notation: IUPAC condensed, linker removed
# [1] = target: GalNAc(a1-3)GalNAc(a1-3)Gal(a1-4)Gal(b1-4)GlcNAc
# Outline: (§1)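 Glycan array data were curated from 3228 arrays in the Consortium for Functional Glycomics database and kept only where the protein sequence was available. Glycan names were converted to IUPAC-condensed notation, and columns mapping to the same glycan were averaged. The binding signal is a within-array Z-score, averaged across arrays of the same protein sequence at different concentrations or buffers and across linkers. Negative Z-scores can be read as non-binding.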
# [2] = target: GalNAc(a1-3)GalNAc(b1-3)Gal(a1-4)Gal(b1-4)GlcNAc
# Outline: as §1
# Glc(b1-4)Glc = target: Glc(b1-4)Glc
# Outline: as §1
# Glc(b1-6)Glc = target: Glc(b1-6)Glc
# Outline: as §1
# GlcA(b1-3)Gal = target: GlcA(b1-3)Gal
# Outline: as §1
# [3] = target: GlcA3S(b1-3)Gal(b1-4)GlcNAc(b1-3)Gal(b1-4)Glc
# Outline: as §1
# [4] = target: GlcNAc(a1-3)Gal(b1-4)GlcNAc
# Outline: as §1
# [5] = target: GlcNAc(a1-4)Gal(b1-4)GalNAc
# Outline: as §1
# [6] = target: GlcNAc(a1-4)Gal(b1-4)GlcNAc(b1-3)Gal(b1-4)GlcNAc
# Outline: as §1
# [7] = target: GlcNAc(a1-4)Gal(b1-4)GlcNAc(b1-3)Gal(b1-4)GlcNAc(b1-3)Gal(b1-4)GlcNAc
# Outline: as §1
# [8] = target: GlcNAc(b1-2)[GlcNAc(b1-4)]Man(a1-3)[GlcNAc(b1-4)][GlcNAc(b1-2)[GlcNAc(b1-6)]Man(a1-6)]Man(b1-4)GlcNAc(b1-4)[Fuc(a1-6)]GlcNAc
# Outline: as §1
# [9] = target: GlcNAc(b1-2)[GlcNAc(b1-6)]Man(a1-6)[GlcNAc(b1-2)Man(a1-3)][GlcNAc(b1-4)]Man(b1-4)GlcNAc(b1-4)GlcNAc
# Outline: as §1
# [10] = target: GlcNAc(b1-3)Gal(b1-4)GlcNAc(b1-3)Gal(b1-4)GlcNAc(b1-2)Man(a1-3)[GlcNAc(b1-3)Gal(b1-4)GlcNAc(b1-3)Gal(b1-4)GlcNAc(b1-2)Man(a1-6)]Man(b1-4)GlcNAc(b1-4)[Fuc(a1-6)]GlcNAc
# Outline: as §1
# [11] = target: GlcNAc(b1-3)Gal(b1-4)GlcNAc(b1-3)Gal(b1-4)GlcNAc(b1-3)Gal(b1-4)GlcNAc(b1-2)Man(a1-3)[GlcNAc(b1-3)Gal(b1-4)GlcNAc(b1-3)Gal(b1-4)GlcNAc(b1-3)Gal(b1-4)GlcNAc(b1-2)Man(a1-6)]Man(b1-4)GlcNAc(b1-4)GlcNAc
# Outline: as §1
# [12] = target: GlcNAc(b1-3)Gal(b1-4)GlcNAc(b1-3)Gal(b1-4)GlcNAc(b1-3)Gal(b1-4)GlcNAc(b1-2)Man(a1-3)[GlcNAc(b1-3)Gal(b1-4)GlcNAc(b1-3)Gal(b1-4)GlcNAc(b1-3)Gal(b1-4)GlcNAc(b1-2)Man(a1-6)]Man(b1-4)GlcNAc(b1-4)[Fuc(a1-6)]GlcNAc
# Outline: as §1
# Kdn(a2-3)Gal(b1-4)GlcNAc = target: Kdn(a2-3)Gal(b1-4)GlcNAc
# Outline: as §1
# [13] = target: Neu5Ac(a2-3)Gal(b1-3)GalNAc(b1-3)Gal(a1-4)Gal(b1-4)Glc
# Outline: as §1
# [14] = target: Neu5Ac(a2-3)Gal(b1-3)GalNAc(b1-4)[Neu5Ac(a2-8)Neu5Ac(a2-3)]Gal(b1-4)Glc
# Outline: as §1
# [15] = target: Neu5Ac(a2-3)Gal(b1-3)[Fuc(a1-4)]GlcNAc(b1-3)Gal(b1-4)[Fuc(a1-3)]GlcNAc
# Outline: as §1
# [16] = target: Neu5Ac(a2-3)Gal(b1-4)GlcNAc(b1-3)Gal(b1-4)GlcNAc
# Outline: as §1
# [17] = target: Neu5Ac(a2-3)Gal(b1-4)GlcNAc(b1-3)Gal(b1-4)GlcNAc(b1-3)Gal(b1-4)GlcNAc
# Outline: as §1
# [18] = target: Neu5Ac(a2-3)Gal6S(b1-4)GlcNAc
# Outline: as §1
# [19] = target: Neu5Ac(a2-6)Gal(b1-4)GlcNAc(b1-2)Man(a1-3)[Gal(b1-4)GlcNAc(b1-2)Man(a1-6)]Man(b1-4)GlcNAc(b1-4)GlcNAc
# Outline: as §1
# [20] = target: Neu5Ac(a2-6)Gal(b1-4)GlcNAc(b1-3)Gal(b1-4)GlcNAc(b1-3)Gal(b1-4)GlcNAc(b1-2)Man(a1-3)[Neu5Ac(a2-6)Gal(b1-4)GlcNAc(b1-3)Gal(b1-4)GlcNAc(b1-3)Gal(b1-4)GlcNAc(b1-2)Man(a1-6)]GalNAc
# Outline: as §1
# [21] = target: Neu5Ac(a2-6)Gal(b1-4)GlcNAc(b1-3)Gal(b1-4)[Fuc(a1-3)]GlcNAc(b1-3)Gal(b1-4)[Fuc(a1-3)]GlcNAc
# Outline: as §1
# Neu5Ac(b2-6)GalNAc = target: Neu5Ac(b2-6)GalNAc
# Outline: as §1
# [22] = target: Neu5Ac9Ac(a2-6)Gal(b1-4)GlcNAc
# Outline: as §1
binder,measurement,setting,value
B1,glycan array binding signal (z-score),[1],5.04
same,glycan array binding signal (z-score),[2],5.7
same,glycan array binding signal (z-score),Glc(b1-4)Glc,-0.26
same,glycan array binding signal (z-score),Glc(b1-6)Glc,-0.266
same,glycan array binding signal (z-score),GlcA(b1-3)Gal,-0.262
same,glycan array binding signal (z-score),[3],-0.256
same,glycan array binding signal (z-score),[4],4.69
same,glycan array binding signal (z-score),[5],1.46
same,glycan array binding signal (z-score),[6],4.37
same,glycan array binding signal (z-score),[7],4.21
same,glycan array binding signal (z-score),[8],0.175
same,glycan array binding signal (z-score),[9],-0.24
same,glycan array binding signal (z-score),[10],-0.243
same,glycan array binding signal (z-score),[11],-0.257
same,glycan array binding signal (z-score),[12],-0.241
same,glycan array binding signal (z-score),Kdn(a2-3)Gal(b1-4)GlcNAc,-0.262
same,glycan array binding signal (z-score),[13],-0.243
same,glycan array binding signal (z-score),[14],-0.245
same,glycan array binding signal (z-score),[15],-0.209
same,glycan array binding signal (z-score),[16],-0.267
same,glycan array binding signal (z-score),[17],-0.265
same,glycan array binding signal (z-score),[18],-0.273
same,glycan array binding signal (z-score),[19],-0.261
same,glycan array binding signal (z-score),[20],-0.164
same,glycan array binding signal (z-score),[21],-0.253
same,glycan array binding signal (z-score),Neu5Ac(b2-6)GalNAc,-0.269
same,glycan array binding signal (z-score),[22],-0.274
